POLI inh: DNA polymerase iota (human) inhibition. Pol iota fluorescent replication assay, 10 min. Q9UNA4. Potency, µM (highest dose often 115 µM), inactives show top-dose activity, negative = inhibition, most hits filed as inhibitors. AID 588590. hit rate 1% among 390,000
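Pol iota at 10 nM preincubated 15 min with compounds at room temperature; reaction started with fluorescent substrate, 50 nM final. Fluorescence read kinetically at 0 and 10 min; buffer-only wells as negative control.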
FEN1 inhibitor: blocks human flap endonuclease 1. Recombinant FEN1 flap cleavage, fluorescence, 15 min. Potency, µM (titrated, usually from 114 µM), without a hit: top-dose activity change, negative = inhibition, most hits filed as inhibitors. hit rate 0.35% among 390,000. AID 588795; also: % is scaled to controls: 0 for no effect and ±100 for the full control effect; nearly all actives have a fitted effect of over 65% in size
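Compounds are tested as a concentration series against 10 nM FEN1; after a 15 min room-temperature preincubation, 50 nM substrate starts cleavage, with plate reads at 0 and 15 min. Normalized responses are fitted by a Hill equation.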
Pol eta inh-1: blocks human DNA polymerase eta activity; recombinant Pol eta, fluorescent DNA replication assay; Q9Y253; hit rate 1.2% among 390,000; Potency, µM (titrated, usually from 114 µM), for inactives: at the highest dose activity change, negative = inhibition, most hits filed as inhibitors; AID 588591; also: % is scaled to controls: 0 for no effect and ±100 for the full control effect
Target sequence (Q9Y253 whole entry, looked up): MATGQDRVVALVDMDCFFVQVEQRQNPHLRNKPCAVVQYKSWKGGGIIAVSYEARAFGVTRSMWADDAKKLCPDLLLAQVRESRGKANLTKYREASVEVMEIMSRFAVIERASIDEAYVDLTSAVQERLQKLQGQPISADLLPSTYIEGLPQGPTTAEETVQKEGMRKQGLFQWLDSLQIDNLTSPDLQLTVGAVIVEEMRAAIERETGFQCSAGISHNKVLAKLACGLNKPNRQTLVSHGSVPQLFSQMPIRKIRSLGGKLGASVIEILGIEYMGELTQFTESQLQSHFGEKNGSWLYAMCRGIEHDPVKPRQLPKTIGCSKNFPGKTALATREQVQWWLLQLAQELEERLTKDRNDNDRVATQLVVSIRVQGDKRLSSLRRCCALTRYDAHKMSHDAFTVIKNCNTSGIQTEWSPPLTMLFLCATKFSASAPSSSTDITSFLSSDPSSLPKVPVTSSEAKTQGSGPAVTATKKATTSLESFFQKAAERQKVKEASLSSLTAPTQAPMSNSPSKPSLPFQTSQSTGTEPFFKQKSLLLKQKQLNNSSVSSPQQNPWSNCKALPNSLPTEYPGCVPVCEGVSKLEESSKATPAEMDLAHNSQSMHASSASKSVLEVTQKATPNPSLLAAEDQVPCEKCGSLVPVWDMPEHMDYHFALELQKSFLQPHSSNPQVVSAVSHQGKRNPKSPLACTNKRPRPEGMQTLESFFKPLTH
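Pol eta at 10 nM preincubated with compounds 15 min at room temperature; reaction started with fluorescent substrate (50 nM final) and read kinetically at 0 and 10 min.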
TDP1 inh: inhibitors of human tyrosyl-DNA phosphodiesterase TDP1; recombinant TDP1, AlphaScreen DNA substrate cleavage; Potency, µM (series often up to 130 µM), for inactives: at the highest dose activity change, negative = inhibition, usual class: inhibitors; hit rate 0.28% among 350,000; also: % is scaled to controls: 0 for no effect and ±100 for the full control effect; nearly all actives have a fitted effect of over 40% in size
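Enzyme-compound mixtures sat 15 min at room temperature, followed by a 5 min reaction with 15 nM final substrate and 10 min with AlphaScreen beads. Recombinant human Tdp1 was used at 1 nM final.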
Pol kappa inh-1: blocks human DNA polymerase kappa activity; hit rate 0.53% among 400,000; Q9UBT6; purified Pol kappa, fluorescent DNA synthesis assay, 10 min; Potency, µM (highest dose often 107 µM), for the others: top-dose activity, negative = inhibition, most hits filed as inhibitors; also: % is scaled to controls: 0 for no effect and ±100 for the full control effect
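First, compounds were pin-transferred onto 10 nM Pol kappa. After 15 min at room temperature, substrate was added to 50 nM final. Fluorescence was then measured kinetically at 0 and 10 min.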
POLB inh: DNA polymerase beta (human) inhibition | P06746 | Pol beta primer extension/strand displacement, fluorescence kinetic | Potency, µM (titrated, usually from 114 µM), for the others: at the highest dose activity change, negative = inhibition, usual class: inhibitors | hit rate 1.3% among 340,000; also: % is scaled to controls: 0 for no effect and ±100 for the full control effect
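10 nM enzyme + cpd, 15 min RT; start with substrate 50 nM final; read 0 min and after 10 min RT. Corrected, normalized data; 4-parameter Hill curve fit.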
Pol kappa inh-2: confirmation of human DNA polymerase kappa inhibitors; Potency, µM, usual class: inhibitors; purified Pol-kappa, fluorescent strand-displacement substrate; AID 720501; hit rate 76% among 920; shares compounds with Pol eta inh-1
Pol eta inh-2: Pol eta (human) inhibition, cherry-pick confirmation; hit rate 64% among 2,600; Potency, µM, most hits filed as inhibitors; AID 720502; shares compounds with Pol eta inh-1; Pol eta primer extension, TAMRA/BHQ fluorescence, 10 min
Numbers without * were called inactive; ? = inconclusive; · = not tested or not shown; [ ] = remark or other dose. Shown are actives, neighbours in structure and some others; about 2.4% of the full set was active somewhere. Calls follow the shape of the dose curve; as a rule, active = well fitted curve in the direction sought with a large enough effect; inconclusive = small, poorly fitted or top-dose-only effect, or another doubt; inactive = no such curve, though single readings can be large; an effect the other way counts as inactive or inconclusive. Potency is read from the fitted curve at half-maximal effect.

SMILES | POLI inh | FEN1 inhibitor | Pol eta inh-1 | TDP1 inh | Pol kappa inh-1 | POLB inh | Pol eta inh-2 | others
COc1ccc(CNc2nc(NCc3ccc(OC)cc3)c3ncn(C4CCCCC4)c3n2)cc1 | · | · | · | 17.4% | 6.9%[60.1 µM] | · | ·
O=C(C[N+]1(CCO)CCOCC1)c1ccc2ccccc2c1 | 4.1% | 11.5% | · | · | 3.8% | · | ·
O=C(COC(=O)C1CCCC1)Nc1ncc(Cl)cc1Cl | ? | 1.4% | 15.8µM* | · | ? | · | ?
CCC(=O)N1CCc2cc(Br)cc(S(=O)(=O)CCC(=O)NCCc3ccccc3Cl)c21 | -14.6% | 15.8% | ? | -11.8% | -18.9% | ? | 75.7* | Pol kappa inh-2=33.6*
Cc1ccc(NC(=O)CN2C(=O)N/C(=C/c3ccc(C)s3)C2=O)cc1 | 31.8% | -0.7% | -24.1% | -1.9% | -0.1% | 43.8% | ·
COc1ccc(CNC(=O)c2cc3cc4ccc(C)cc4nc3o2)cc1 | 12.0% | 18.3% | -14.7% | -2.3% | -1.5% | -1.5% | ·
O=C(O)c1ccc(N/N=C/c2ccc(-c3ccc(Cl)cc3Cl)o2)cc1 | 4.1% | ? | ? | 1.2% | 0.8% | ? | ·
COc1ccc(-c2noc(CSc3nnc(C)n3-c3ccc(OC)cc3)n2)cc1 | 26.9% | -2.4% | -18.9% | -1.2% | 21.6% | 13.8% | ·
COc1c(C2=CC(=O)N(C)C2=O)c2c(n1C)C(=O)c1ccccc1C2=O | · | · | · | 5.0% | · | · | ·
N=C1/C(=C\c2ccc(SCc3ccco3)o2)C(=O)N=C2SC=NN12 | ? | ? | 14.1µM* | ? | 50.1µM* | 39.8µM* | 53.6*
Clc1ccccc1-c1nc(NC2CCNCC2)c2ccccc2n1 | · | · | · | · | -3.1%[60.1 µM] | · | ·
COc1ccc(NC(=O)c2sc3nc4c(cc3c2N)CN(Cc2ccccc2)CC4)c(OC)c1 | 17.2% | ? | -11.1% | 9.2% | -4.1% | 25.4% | ·
CN(CC(=O)Nc1ccc(F)cc1)C(=O)c1cc(-c2ccco2)nc2ccccc12 | 15.8µM* | 9.7% | 39.8µM* | · | ? | · | ?
Cc1ccc(-c2nc3c(c(SCC(=O)N4CCOCC4)n2)Cc2c(CO)cnc(C)c2O3)cc1 | 79.4µM* | -4.0% | ? | 9.2% | -20.5% | -29.7% | ?
O=C(Nc1nnc(S(=O)(=O)N2CCCc3ccccc32)s1)c1ccccc1Cl | 15.7% | 0.2% | 56.2µM* | -2.6% | 3.6% | 4.0% | · | Pol kappa inh-2=?
NS(=O)(=O)c1ccc(-c2ccc(/C=N/Nc3ccc(C(=O)O)cc3)o2)cc1 | 50.1µM* | ? | 28.2µM* | ? | ? | -15.8% | ?
CCN1CCN(C(=O)c2cc(-c3ccc(Cl)s3)nc3ccccc23)CC1 | 31.7% | -11.3% | -25.0% | 1.5% | 2.4% | 17.2% | ·
N#Cc1ccsc1NC(=O)COC(=O)CCS(=O)(=O)c1ccccc1 | ? | -2.3% | 31.6µM* | -10.3% | ? | · | ?
O=[N+]([O-])c1ccc(C=NNc2ccc(S(=O)(=O)O)cc2)cc1 | ? | -4.7% | 22.4µM* | · | -8.8% | · | 47.8*
Cc1ccc(S(=O)(=O)/N=C2/NC(=O)/C(=C/c3cc([N+](=O)[O-])ccc3O)S2)cc1 | 28.2µM* | ? | 28.2µM* | · | ? | -3.9% | · | Pol kappa inh-2=?
C/C(=N\Nc1ccc(C(=O)O)cc1)c1ccc2c(c1)Nc1ccccc1S2 | 22.4µM* | ? | 25.1µM* | -8.7% | ? | ? | 75.7*
COC(=O)c1ccc(C(NC(=O)OCc2ccccc2)/C(=C/[C@@H](C)C(=O)NCc2cc(C)n(C)n2)c2cccnc2)cc1 (stereo not given in full) | · | · | · | 3.3% | · | · | ·
CCSC1=NSC2=NC(=O)/C(=C\c3coc4ccccc4c3=O)C(=N)N12 | ? | ? | 20µM* | -5.5% | -19.3% | 28.2µM* | · | Pol kappa inh-2=?
O=[N+]([O-])c1cccc2cn[nH]c12 | -8.6% | ? | -10.4% | 5.8% | -11.3%[60.1 µM] | -0.6% | ·
N#Cc1c(NC(=O)COC(=O)c2ccc(O)cc2O)sc2c1CCC2 | ? | -11.9% | 20µM* | 22.4µM* | 79.4µM* | · | ?
SMILES | POLI inh | FEN1 inhibitor | Pol eta inh-1 | TDP1 inh | Pol kappa inh-1 | POLB inh | Pol eta inh-2 | others
O=C(Nc1ccc(O)cc1)c1ccc2c(c1)C(=O)N(Cc1ccco1)C2=O | ? | -17.0% | 14.1µM* | -1.9% | -27.9% | 0.7% | 67.5*
CSc1ccc(CCNC(=O)Cn2ccc3cc(S(=O)(=O)N4CCCCCC4)ccc32)cc1 | -3.5% | -23.1% | -20.8% | 0.0% | 4.0% | 2.4% | ·
CCc1cc[n+](C2=C([O-])c3ccccc3C(=O)/C2=N\S(=O)(=O)c2cccs2)cc1 | ? | 1.5% | 50.1µM* | 5.3% | -19.0% | ? | 75.7*
O=C(O)c1ccc(Cn2nnc3sc4c(c3c2=O)CCCC4)cc1 | ? | -18.8% | 20µM* | 50.1µM* | ? | 11.7% | ?
CSc1ccc(S(=O)(=O)NCC(=O)OCC(=O)NCc2cccs2)cc1[N+](=O)[O-] | 12.0% | -6.5% | -20.4% | -13.0% | -2.5% | · | ·
O=C(NNC(=O)c1ccccc1Cl)c1ccc2c(=O)n3c(nc2c1)CCC3 | 55.7% | 16.3% | -23.0% | -2.7%[56.1 µM] | -3.1% | · | ·
C=C1C=C(C)n2ncc(C(=O)Nc3ccccc3C(=O)OC)c2N1 | 9.2% | 0.5% | · | · | -19.9% | · | ·
CCOC(=O)c1c(C)[nH]c(C)c1C(=O)COC(=O)/C=C/c1ccccc1[N+](=O)[O-] | 1.4% | -10.9% | -5.7% | 6.6% | -2.1% | · | ·
O=C1c2cccc3cccc(c23)C(=O)N1c1ccc2ncccc2c1 | ? | ? | ? | -3.6%[56.1 µM] | ? | 31.6µM* | · | Pol kappa inh-2=?
Cc1ccc2nc(SCC(=O)NCc3ccco3)c(C#N)cc2c1 | -5.8% | 9.2% | ? | -2.1% | -5.3% | ? | ·
CCC(=O)c1ccc(OCC(=O)Nc2nc(-c3cccnc3)cs2)cc1 | 12.6µM* | -24.8% | 12.6µM* | · | -30.9% | · | 67.5*
O=C(COC(=O)/C=C/c1ccccc1)NCc1ccco1 | · | · | -4.0% | · | · | · | ·
O=C(N/N=C\c1ccco1)c1cncc(Br)c1 | · | · | · | -5.4% | · | -21.6% | ·
CC(C)n1cc(/C=C2\NC(=O)N(c3cccc(Cl)c3)C2=O)c2ccccc21 | 19.9% | -15.5% | -17.2% | 2.5% | -2.8% | 0.1% | ·

Screening data as filed in PubChem BioAssay.
